Screening data from PubChem.
RecA splice inh: blocks M. tuberculosis RecA intein splicing. cell-free RecA intein splicing, fluorescence. inhibition, % (no concentration beside the values). 290,000 tested, 0.75% active; in the data active = inhibition above about 30%;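 note: 0% = vehicle wells and 100% = reference inhibitor control wells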
FBA Mtb inh: Mtb fructose-bisphosphate aldolase inhibition. 360,000 tested, 2.3% active. AID 588726. P9WQA3. purified M. tuberculosis FBA, fluorescence read-out. inhibition, % at 1 µM;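 note: 0% = vehicle and 100% = reference inhibitor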
Target sequence (P9WQA3 whole entry, looked up): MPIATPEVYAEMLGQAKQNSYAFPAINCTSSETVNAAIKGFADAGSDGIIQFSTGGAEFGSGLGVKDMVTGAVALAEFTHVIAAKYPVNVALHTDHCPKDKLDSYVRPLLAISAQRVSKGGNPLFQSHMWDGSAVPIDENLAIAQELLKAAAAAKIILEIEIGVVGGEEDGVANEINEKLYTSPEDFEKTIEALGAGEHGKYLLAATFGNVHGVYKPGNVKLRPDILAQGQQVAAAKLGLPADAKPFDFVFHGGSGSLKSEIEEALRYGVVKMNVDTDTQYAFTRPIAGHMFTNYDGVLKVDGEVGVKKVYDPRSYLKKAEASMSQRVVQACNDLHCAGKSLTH
GDH-TPI counter-1: GDH-TPI coupled enzyme inhibition counter-screen | GDH-TPI coupled enzyme counterscreen, NADH absorbance | inhibition, % at 4.8 µM | 360,000 tested, 1.2% active; in the data active = inhibition above about 30%;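 note: 0% = DMSO wells and 100% = wells lacking the enzyme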
Mtb betalactam: beta-lactam sensitization of Mtb H37Rv. M. tuberculosis H37Rv growth with meropenem, percent inhibition. inhibition, % at 25 µM. 330,000 tested, 0.27% active. AID 434955; call rule not given here;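 note: growth measured after seven days incubation then overnight dye step; 0% = bacteria only wells and 100% = bacteria with antibiotic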
UGM FP inh: blocks M. tuberculosis UGM enzyme. P9WIQ1. purified UGM, fluorescence polarization probe displacement. inhibition, % at 10 µM. 320,000 tested, 0.06% active; in the data active = inhibition above about 10%, passing the limit was not always enough
Rv3671c inh: inhibitors of M. tuberculosis serine protease Rv3671c; inhibition, % at 5.96 µM; 320,000 tested, 0.048% active; P9WHR9; in the data active = inhibition above about 38%;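 note: extracellular domain of Rv3671c used as enzyme; 0% = enzyme with DMSO and 100% = no enzyme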
Mtb FBA inh conf: confirmation of M. tuberculosis fructose-bisphosphate aldolase inhibitors; shares compounds with FBA Mtb inh; purified M. tuberculosis FBA, fluorescence read-out; inhibition, % at 1 µM; 5,600 tested, 78% active;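 note: 0% = vehicle wells and 100% = reference inhibitor wells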
GDH-TPI counter-2: inhibits GDH-TPI coupling enzymes, flagging Mtb FBA hits; shares compounds with FBA Mtb inh; GDH-TPI coupled enzyme counterscreen, fluorescence; inhibition, % at 1 µM; 5,600 tested, 81% active; AID 652141; in the data active = inhibition above about 10%
* hit, by the source's call; i = inactive; · = no result shown; + = active, no number. The list is not random: actives were taken first. Their share in the collection is about 4%. Cut-off read from the data, not from the text of the source, unless noted: active = inhibition above about 27%; inactive = the rest.

SMILES	RecA splice inh	FBA Mtb inh	GDH-TPI counter-1	Mtb betalactam	UGM FP inh	Rv3671c inh	Mtb FBA inh conf	GDH-TPI counter-2
O=c1c(-c2ccc([N+](=O)[O-])cc2)coc2c(O)c(O)ccc12	-1.8	-1.5	16.7	-8.2	-1.6	-9.3	·	·
Cc1ccc(C(=O)n2c(-c3ccccc3)cnc2SCC(=O)Nc2ccccc2)cc1	6.6	-1.2	-4.0	-2.1	-1.2	9.1	·	·
CC(Oc1ccc2c3c(c(=O)oc2c1)CCCC3)C(=O)NC1CC(C)(C)NC(C)(C)C1 (configuration not stated)	0.2	64.1*	-4.5	-10.4	-3.4	0.5	+	182.1*
c1ccc2c(c1)[nH]c1c(N3CCN(C4CCCCC4)CC3)ncnc12	0.6	33.5*	7.1	5.7	1.8	-10.1	40.2*	22.5*
COC(=O)C(NC(=O)CCc1c(C)nc2c(c(C)nn2-c2ccccc2)c1C)C(C)C (configuration not stated)	1.4	43.3*	3.7	8.1	-3.7	·	57.5*	47.9*
O=C1CSC(c2ccccc2)N1Cc1ccccn1 (configuration not stated)	0.6	1.9	1.9	9.0	0.6	·	·	·
O=C(O)C1=CC(=C(c2ccc(O)c(C(=O)O)c2)c2ccc(O)c(C(=O)O)c2)C=CC1=O	·	·	·	3.1	1.4	33.2	·	·
COc1ccc(OC)c(-n2nnnc2SCC(=O)NCCc2ccccc2)c1	6.3	1.5	18.3	-0.8	-0.6	-0.1	·	·
COCCNC(=O)c1cc2c(-c3ccc(Cl)cc3)nn(C)c2s1	·	79.0*	5.3	28.2	1.0	-20.3	69.3*	53.8*
Clc1ccsc1-c1ccnc(-n2cccc2)n1	6.2	6.6	3.1	3.5	0.1	-8.2	·	·
O=C(Nc1ccccc1)c1cccc(=O)o1	-0.1	51.7*	33.3*	-10.9	1.6	-2.7	196.7*	174.3*
O=C(Nc1ccc2c(c1)OCCO2)C(c1cc2ccccc2o1)N1CCN(c2ccc(C(F)(F)F)cn2)CC1 (configuration not stated)	·	1.7	·	·	·	·	·	·
CCOC(=O)c1ccccc1NC(=O)CSc1nc2ccccc2c(=O)n1CCCN1CCOCC1	·	1.4	-3.9	55.9	1.0	0.2	·	·
Cc1nc2ccc(NC(=O)N3CCCCC3)cc2nc1C	0.4	62.7*	5.7	3.8	1.0	-10.1	159.3*	129.8*
O=C1C(c2ccc(F)cc2)N(Cc2ccc3c(c2)OCO3)C(=O)CN1C1CCCCCC1 (configuration not stated)	2.5	1.8	14.0	-13.0	-2.4	-4.0	·	·
COC(=O)c1scc2c(=O)cc(C(F)(F)F)[nH]c12	i	29.4*	-3.1	-0.6	-1.0	6.7	·	+
Cc1nc2ccc([N+](=O)[O-])cc2c(=O)n1Cc1ccc(Cl)cc1	0.6	1.7	5.6	-0.5	1.7	2.6	·	·
CCOc1ccc(N2CC(C(=O)NCCN3C(=O)S/C(=C\c4ccc(OC)cc4)C3=O)CC2=O)cc1 (configuration not stated)	0.3	1.1	22.1	3.0	1.0	6.2	·	·
CC(=O)/C(=C(/O)c1ccccc1)c1nc2ccccc2[nH]1	·	0.6	8.5	0.7	-4.4	3.9	·	·
O=C(c1c[nH]c2ccc(S(=O)(=O)N3CCC4(CC3)OCCO4)cc2c1=O)N1CCC2(CC1)OCCO2	-1.2	33.9*	-1.9	-5.1	1.0	-2.9	46.1*	43.5*
O=c1[nH]cnc2sc3c(c12)CCN(Cc1ccccc1)C3	-35.0	47.4*	14.7	0.3	3.1	-12.3	121.6*	94.1*
Cc1c(C)c2ccc(OCC(=O)N(C)C)c(C)c2oc1=O	-4.3	79.2*	12.3	2.1	2.5	-4.6	148.3*	124.8*
Cc1cc(OC(C)C(=O)NC2CC(C)(C)NC(C)(C)C2)c2c(C)c(C)c(=O)oc2c1 (configuration not stated)	·	70.9*	13.3	·	·	·	+	+
Cc1[nH]n2c(=O)c3c(nc2c1-c1ccccc1)CCC3	2.8	28.5*	11.7	89.7	0.5	2.1	131.2*	96.6*
CCCCCCSC1=C(C#N)C(c2ccc(O)cc2)CC(=O)N1 (configuration not stated)	5.8	14.1	7.2	-1.7	-3.0	-6.9	·	·
SMILES	RecA splice inh	FBA Mtb inh	GDH-TPI counter-1	Mtb betalactam	UGM FP inh	Rv3671c inh	Mtb FBA inh conf	GDH-TPI counter-2
OCCCNc1cc(-c2ccccc2)nc2cc(-c3ccc(F)cc3)nn12	-7.9	58.9*	14.7	58.0	-2.3	-11.1	102.0*	77.5*
Cc1ccc2[nH]c3c(N4CCOCC4)ncnc3c2c1	0.5	82.3*	21.1	-0.2	1.0	0.4	178.4*	144.8*
O=S(=O)(Nc1ccc2oc(-c3ccccc3)nc2c1)c1ccccc1	11.1	49.5*	4.2	34.1	-0.3	-39.3	141.0*	112.0*
Cc1ccc2nc(-c3ccco3)c(Cc3cccc(F)c3)n2c1	·	31.5*	·	·	·	·	+	137.9*
CC(=O)OCC(=O)[C@@]12OC(C)(C)O[C@@H]1CC1C3C[C@H](F)C4=CC(=O)C=CC4(C)[C@@]3(F)C(O)CC12C (some centres not stated)	3.6	0.3	10.1	3.1	3.2	3.7	·	·
CCNc1nc(Cl)nc(-c2cn(-c3ccccc3)c3ccccc23)n1	-2.0	5.5	27.7	45.5	-0.8	-6.8	·	·
COCc1cc(C)nc(NC2CCCCC2)c1C#N	·	84.8*	10.6	-0.3	-2.4	3.1	81.3*	67.2*
COc1cc(/C=C(\C#N)C(=O)NCC2CCCO2)ccc1O (configuration not stated)	1.8	-20.1	1.5	-3.7	-2.7	-7.3	·	·
CC(C)(c1ccc(O)cc1)c1ccc(O)c(C(=O)O)c1	·	61.2*	0.0	·	·	·	59.6*	51.9*
COC(=O)[C@@]12CCCN1[C@H](c1ccc(-c3ccc(OC)cc3)c(OC)c1)[C@@H]1C(=O)N(C)C(=O)[C@@H]12	·	28.8*	11.2	-4.2	-2.7	-8.1	+	+
NNc1nc2sc3c(c2c(=O)n1C1CCCCC1)CCN(Cc1ccccc1)C3	-40.7	4.4	-7.7	6.4	0.2	3.4	·	·
CCOCCCNC(=S)N1CCCN(c2nc3c(C)c(C)ccc3cc2C#N)CC1	-14.7	12.8	-6.7	·	·	·	·	·
Clc1ccc(/C=C/c2nc3ccccc3[nH]2)cc1	5.6	53.5*	38.9*	18.4	0.4	-16.8	+	124.0*
COc1ccccc1NS(=O)(=O)c1cccc(NC(=O)c2nc3nc(C)cc(C)n3n2)c1	2.1	-0.4	0.0	-4.5	0.0	-1.8	·	·
CCc1cc(=O)oc2cc(C)cc(OC(C)C(=O)NCCCN3CCOCC3)c12 (configuration not stated)	-1.6	58.6*	3.7	5.5	-0.1	-3.7	85.1*	59.9*
CC(=O)N(CCc1ccccc1C)Cc1cc2cc3c(cc2[nH]c1=O)OCO3	-1.7	38.9*	11.0	6.2	-3.7	-0.4	187.1*	170.0*
COc1ccc(NC(=O)c2ccc(S(=O)(=O)N3CC(C)CC(C)C3)cc2)cc1S(N)(=O)=O (configuration not stated)	·	38.9*	18.2	-2.1	-1.5	-4.6	179.6*	152.0*
CC1CCN(C(=O)c2cc3c(=O)n4ccccc4nc3s2)CC1	-45.3	86.7*	15.3	-5.2	2.0	1.8	132.0*	99.8*
